Structures are written as SMILES. In all, about 96,000 compounds went through this assay and about 19,000 (20%) were called active.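 Rule for the calls: active = blocking of liver enzyme CYP2C9 beyond about 50% at 5 µM (limit read from the data); inactive = the rest.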 Only a sample is shown.

In PubChem BioAssay AID777 (Sanford-Burnham Center for Chemical Genomics, 2007) one finds inhibition data, which are given here for 61 compounds.

Cytochrome P450 2C9 (Homo sapiens), sequence (P11712 whole entry, looked up): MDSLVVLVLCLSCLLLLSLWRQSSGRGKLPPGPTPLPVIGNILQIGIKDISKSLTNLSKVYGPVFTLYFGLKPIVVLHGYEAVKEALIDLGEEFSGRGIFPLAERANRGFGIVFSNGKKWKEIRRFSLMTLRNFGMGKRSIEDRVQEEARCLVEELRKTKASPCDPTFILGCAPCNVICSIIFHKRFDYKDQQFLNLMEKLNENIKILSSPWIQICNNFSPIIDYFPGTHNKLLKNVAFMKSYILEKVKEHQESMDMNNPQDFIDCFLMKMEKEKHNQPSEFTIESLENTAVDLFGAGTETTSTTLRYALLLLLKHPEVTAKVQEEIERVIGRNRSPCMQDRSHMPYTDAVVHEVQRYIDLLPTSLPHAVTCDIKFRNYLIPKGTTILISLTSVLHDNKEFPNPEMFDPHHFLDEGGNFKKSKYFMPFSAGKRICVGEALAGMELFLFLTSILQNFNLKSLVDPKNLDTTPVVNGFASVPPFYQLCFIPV

The assay has as its target Cytochrome P450 2C9 (Homo sapiens) (UniProt P11712). Briefly: blockers of cytochrome P450 2C9 activity – biochemical, luminescence, ADME assay, primary screen (AID 777). Particulars: CYP2C9 Supersomes, luciferin-H conversion, at 5 µM, stronger effect = higher value.
In the case of `O=C(Cc1c(F)cccc1Cl)N1CCN(C(=O)c2ccco2)CC1`, the inhibition is 11.7% (inactive).
For `CCCC(CCC(=O)OC)(C(=O)OCC)c1csc(N)n1` (stereo unspecified) the value was 30.1% (inactive).
Under `N#Cc1nc(-c2ccc(OCc3ccccc3)cc2)oc1NCCCN1CCOCC1` stands 41% (inactive).
Turning to `CN=C1SC(C(=O)O)CC(=O)N1C` (stereo unspecified), the inhibition was -6.4% (inactive).
For `Oc1ccccc1CNc1ncc(Br)cc1Br`, the inhibition is -39.9% (inactive).
For the compound `CS(=O)(=O)N(CC(=O)N1CCN(Cc2ccccc2)CC1)c1ccc2c(c1)OCCO2`, the inhibition was -0.9% (inactive).
Under `COc1cccc(C(=O)Nc2c3c(nn2-c2cccc(C)c2C)CS(=O)(=O)C3)c1OC` stands -6.7% (inactive); under `COc1cc(/C=N/O)cc(Br)c1OS(=O)(=O)c1ccc(C)cc1`, 67.9% (active).
`C=CCn1c(SCC(=O)/C(C#N)=C(\C)N)nc2sc(C)c(C)c2c1=O`: the inhibition is 38.5% (inactive).
As to `CCNC(=O)c1c(O)c2cccc3c2n(c1=O)CC3`, the inhibition was 10.3% (inactive).
Consider `O=C(Nc1ccccc1N1CCN(c2ccccc2)CC1)c1cccc(F)c1`, for which the inhibition was 81.1% (active).
For `CN(C(=O)CC(NC(=O)c1ccccc1)(c1ccccc1)c1ccccc1)c1ccccc1`, the inhibition was 21.9% (inactive).
With `C=CCn1c(SCc2csc(C)n2)nc2scc(-c3ccc(C)o3)c2c1=O`, the inhibition was 48% (inactive).
With `O=C1c2cccc3cc(Br)cc(c23)C(=O)N1Nc1ccccc1`, the inhibition is -74% (inactive).
With `CCOc1ccc(NCCC(=O)c2ccc3c(c2)OCO3)cc1`, the inhibition is 63.8% (active).
For the compound `Cc1nc2nc3c(cn2n1)C(=O)CC(c1ccccc1)C3` (stereo unspecified), the inhibition is 65.6% (active).
As to `COc1ccc(-c2cc(C3CCN(c4ncccc4[N+](=O)[O-])CC3)[nH]n2)cc1`, the inhibition was 97.2% (active).
Turning to `NC(N)=N/N=C/c1ccc(OCc2ccc(Cl)cc2Cl)cc1`, the inhibition was -11.8% (inactive).
As for `CCOc1ccc(NC(=O)c2ccccc2NS(C)(=O)=O)cc1`, the inhibition was 54.1% (active).
In the case of `NC(=O)C1CCN(C2OC(=O)c3ccccc32)CC1` (stereo unspecified), the inhibition is -3.4% (inactive).
Take `CCN(CC)c1ccc(C(=O)OCC(=O)c2ccco2)cc1`: the inhibition is -26.4% (inactive).
As for `COc1ccc(C2N=C(N)N=C(N)N2c2ccccc2)cc1OC` (stereo unspecified), the inhibition is -7% (inactive).
As to `S=C(NCc1ccc(Cl)cc1)NC12CC3CC(CC(C3)C1)C2`, the inhibition was 49.3% (inactive).
For the compound `CC(=O)Nc1ccc(NC(=O)CSCc2cnn(-c3ccccc3)c2-n2cccc2)cc1`, the inhibition is 86.6% (active).
As to `CCOC(=O)N1CCN(c2c(NCCCN3CCCC(C)C3)c(=O)c2=O)CC1` (stereo unspecified), the inhibition was 18.1% (inactive).
Regarding `O=C(Cn1c(=O)sc2ccccc21)Nc1ccc2c(c1)OCCO2`, the inhibition is 7% (inactive).
For the compound `O=C(Nc1cccc(Cl)c1)Nc1nnc(-c2ccccc2)o1`, the inhibition was 8.9% (inactive).
Under `COc1ccc(C(=O)NN(C)c2nc(-c3ccccc3)cc(C)c2S(C)(=O)=O)cc1` stands 13.3% (inactive); under `COc1cc(OC)cc(C(=O)Nc2ncc3c(n2)CC(C)(C)CC3=O)c1`, -12.1% (inactive).
For `Cc1cccc(C(=O)NCCCN2CCCC2=O)c1` the value was -4% (inactive); for `Cc1ccc(C(=O)Nc2nnc(-c3ccncc3)s2)o1`, 93.1% (active); for `CCCC(=O)Nc1cc(OCC)c(NC(=O)NC2CCCCC2)cc1OCC`, 4.7% (inactive).
As for `Cc1ccc(Cn2ccc(NC(=O)C3C4CCC(C4)C3C(=O)O)n2)cc1` (stereo unspecified), the inhibition is 13% (inactive).
For `Cc1nc(SCC(=O)N2CC(=O)Nc3ccccc32)c2c(C)c(C)sc2n1` the value was 55.2% (active).
Under `COC(=O)c1c(C)c(C)nc(N)c1C#N` stands -10.8% (inactive); under `Oc1c(C=Nc2cccc3nsnc23)ccc2ccccc12`, -15.3% (inactive).
With `CN(CC(=O)Nc1cccc2c1CCCC2)S(=O)(=O)c1ccc(Cl)cc1`, the inhibition is -18.4% (inactive).
As to `Cc1c(Nc2nc3ccccc3nc2NS(=O)(=O)c2cccs2)c(=O)n(-c2ccccc2)n1C`, the inhibition is 47.6% (inactive).
On to `CCOc1ccc(C(=O)NCCCN2CCCC2=O)cc1`, for which the inhibition was 12.3% (inactive).
In the case of `CC(=O)Nc1ccc(S(=O)(=O)N2CCN(C3CCCCCCC3)CC2)cc1`, the inhibition was 40.3% (inactive).
As to `C=CCn1c(SCc2nnc(-c3ccccc3)o2)nnc1C(O)c1ccccc1` (stereo unspecified), the inhibition is 59% (active).
Take `O=C(CSc1nnc(Cn2cnc3ccccc32)o1)c1ccccc1`: the inhibition was 32.1% (inactive).
For `O=C(COc1ccccc1F)NC1CC1` the value was -15.2% (inactive); for `Fc1ccccc1OCCSc1nc2ccccc2o1`, 21.5% (inactive); for `O=C(NC(=O)c1ccc(Cl)c(Cl)c1)OC1CCS(=O)(=O)C1` (stereo unspecified), -16.4% (inactive).
Under `CCN(CC)S(=O)(=O)c1cccc(C(=O)Nc2ccccc2)c1` stands 38.7% (inactive); under `O=C1CSC(c2ccccc2)N1c1nc(-c2ccc(Cl)cc2Cl)cs1` (stereo unspecified), 21.8% (inactive).
As for `CN(C)/C=C1/Nc2ccccc2C1=O`, the inhibition was -8.2% (inactive).
Consider `CC1Cc2ccccc2N1C(=O)Cn1cnc2ccccc2c1=O` (stereo unspecified), for which the inhibition is 34.6% (inactive).
Take `Cc1ccc(-c2nnc(C)c(N3CC(C)OC(C)C3)n2)cc1` (stereo unspecified): the inhibition was 17.3% (inactive).
Under `Cn1c(=NC(=O)c2ccco2)sc2cccc(F)c21` stands 1% (inactive); under `Cc1ccsc1-c1nc(CSCC(=O)NCCN2CCCC2)c(C)o1`, 7.3% (inactive); under `Cc1ccc(N(Cc2ccc(C(=O)Nc3ccccc3C(=O)NCc3ccco3)cc2)S(C)(=O)=O)cc1C`, 72% (active).
As for `O=C(CSc1ncccn1)NCCc1ccccc1`, the inhibition is 17% (inactive).
For the compound `Cc1[nH]c(=O)c(C(=O)/C=C/c2ccccc2)c2c1CCCC2`, the inhibition is -14.6% (inactive).
For `COc1cc(OC)c(NC(=O)c2ccc(Br)o2)cc1Cl` the value was 38.8% (inactive); for `Cc1ccc(C(=O)N2CCCC2)c(F)c1F`, 6.3% (inactive); for `Cc1ccc2nc(SC(C)C(=O)NCc3ccco3)[nH]c2c1` (stereo unspecified), 44.2% (inactive).
On to `OC(CN1C2=NCCCN2c2ccccc21)c1ccc(Br)cc1` (stereo unspecified), for which the inhibition is 17.7% (inactive).
In the case of `CC1CCCN(C(C(=O)Nc2ccc(C(C)C)cc2)c2ccc3c(c2)OCO3)C1` (stereo unspecified), the inhibition is 16.7% (inactive).
For `CCC(C)OC(=O)C(C)Oc1ccc(-c2ccccc2)cc1` (stereo unspecified) the value was 79.9% (active).
